Measured values reported in PubChem BioAssay (Tox21).
Inconclusive results are not listed. Calls of active or inactive are those of the source. Unless noted, the call rests on the fitted dose curve; in most records, active means well fitted cell-killing curve with a large enough effect in the repeat runs; inconclusive means weak or mixed curves; inactive means no such curve, though single readings can be large or run the other way.
On the % scale 0 is the no-effect control and ±100 the full control effect.

System: not listed separately
Test: qHTS assay to identify small molecule agonists of the peroxisome proliferator-activated receptor delta (PPARd) signaling pathway - cell viability counter screen (AID 743211); further: nearly all actives have a fitted effect of over 55% in size; further: potency means the concentration at half of the fitted maximal effect
Conditions: PPARd-bla HEK293H viability, CellTiter-Glo luminescence, 17 h; series mostly up to 62.6 µM; activity change, negative = cytotoxicity: at the top concentration
Method in brief: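 Viability of GeneBLAzer PPARd UAS-bla HEK293H cells was assessed after 17 h compound incubation at 37C, using CellTiter-Glo reagent added after the reporter read and luminescence recorded 30 min later.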
For `C=CCOC(=O)C(C)(C)OC(=O)c1cc(-n2c(=O)cc(C(F)(F)F)n(C)c2=O)ccc1Cl`, the “activity change, negative = cytotoxicity” value was 2.27% (inactive).
With `CCCC(C)(COC(N)=O)COC(=O)NC(C)C` (centres undefined) the Potency was “inactive”.
For `ClCc1ccccc1Cl`, the “activity change, negative = cytotoxicity” value was -0.332% [at 81.1 µM] (inactive).
In the case of `CCCCC1C(=O)NC(=O)N(C2CCCCC2)C1=O` (centres undefined), the “activity change, negative = cytotoxicity” value is reported as 2.05% (inactive).
For `Nc1ccccc1C(=O)OCCc1ccccc1`, the Potency was “inactive”.
For `CCC1(C2=NCCN2)Cc2ccccc2O1` (centres undefined), the “activity change, negative = cytotoxicity” value was -6.19% (inactive).
In the case of `COc1cc(C[C@@H](C)N)c(OC)cc1Br`, the Potency is reported as 62.8 µM (active).
In the case of `CC(C)(C)c1ccc(CCOc2ncnc3ccccc23)cc1`, the “activity change, negative = cytotoxicity” value is reported as 5.16% (inactive).
For `NNCCO`, the “activity change, negative = cytotoxicity” value was -0.269% (inactive).
For `O=S(=O)(Cl)Cl`, the “activity change, negative = cytotoxicity” value was 0.257% (inactive).
For `CCN(C(C)=O)c1cccc(-c2ccnc3c(C#N)cnn23)c1`, the “activity change, negative = cytotoxicity” value was 0.31% (inactive).
With `CC1(C)[C@H](C(=O)O[C@H](C#N)c2cccc(Oc3ccccc3)c2)[C@@H]1C=C(Br)Br` the Potency was “inactive”.
For `Oc1cccc(Cl)c1`, the “activity change, negative = cytotoxicity” value was -9.42% (inactive).
In the case of `CN1C[C@H](C(=O)N[C@]2(C)O[C@@]3(O)[C@@H]4CCCN4C(=O)[C@H](Cc4ccccc4)N3C2=O)C=C2c3cccc4[nH]cc(c34)C[C@H]21`, the Potency is reported as “inactive”.
With `c1ccc2c(c1)-c1cccc3cccc-2c13` the Potency was “inactive”.
For `O=C(Cl)OCCOCCOC(=O)Cl`, the “activity change, negative = cytotoxicity” value was 0.504% (inactive).
In the case of `CN1CC[C@]23c4c5ccc(O)c4O[C@H]2[C@@H](O)C=C[C@H]3[C@H]1C5`, the “activity change, negative = cytotoxicity” value is reported as -2.06% [at 81.1 µM] (inactive).
In the case of `CCCC[P+](CC)(CCCC)CCCC` (tested in a mixture with another compound), the “activity change, negative = cytotoxicity” value is reported as -6.71% [at 81.1 µM] (inactive).
In the case of `O=C([O-])c1ccccn1.O=C([O-])c1ccccn1.O=C([O-])c1ccccn1.[Cr+3]`, the “activity change, negative = cytotoxicity” value is reported as 0.523% (inactive).
With `C=CC(C)(CCC=C(C)C)OC(=O)c1ccccc1N` (centres undefined) the “activity change, negative = cytotoxicity” value was 11.4% [at 81.1 µM] (inactive).
In the case of `CC(Cl)C(=O)O` (centres undefined), the “activity change, negative = cytotoxicity” value is reported as 3.13% [at 81.1 µM] (inactive).
With `CC(Oc1cc(Cl)c(Cl)cc1Cl)C(=O)O` (centres undefined) the “activity change, negative = cytotoxicity” value was 1.01% (inactive).
With `Cc1ncc(C[n+]2csc(CCO)c2C)c(N)n1` the “activity change, negative = cytotoxicity” value was -1.6% (inactive).
In the case of `CCOP(=S)(S)OCC`, the “activity change, negative = cytotoxicity” value is reported as 3.88% [at 81.1 µM] (inactive).
For `N#CC1(N=NC2(C#N)CCCCC2)CCCCC1`, the “activity change, negative = cytotoxicity” value was -4.48% (inactive).
With `COc1cc(CC#N)cc(OC)c1OC` the “activity change, negative = cytotoxicity” value was 2.06% (inactive).

Biological target: Peroxisome proliferator-activated receptor delta (Homo sapiens) (UniProt Q03181)
Sequence (Q03181 whole entry, looked up): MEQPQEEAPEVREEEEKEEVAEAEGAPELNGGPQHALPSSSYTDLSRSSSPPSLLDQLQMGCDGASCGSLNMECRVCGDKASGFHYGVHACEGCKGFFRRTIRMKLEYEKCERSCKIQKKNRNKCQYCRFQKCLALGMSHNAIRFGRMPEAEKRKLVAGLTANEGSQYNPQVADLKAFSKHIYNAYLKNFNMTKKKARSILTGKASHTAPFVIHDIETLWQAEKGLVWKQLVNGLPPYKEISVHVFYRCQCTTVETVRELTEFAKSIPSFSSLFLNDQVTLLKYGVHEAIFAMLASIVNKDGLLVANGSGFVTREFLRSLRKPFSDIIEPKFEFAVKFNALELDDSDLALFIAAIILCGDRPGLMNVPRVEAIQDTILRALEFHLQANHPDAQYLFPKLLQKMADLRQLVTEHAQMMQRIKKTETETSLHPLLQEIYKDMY
Test: qHTS assay to identify small molecule agonists of the peroxisome proliferator-activated receptor delta (PPARd) signaling pathway (AID 743212; calls by dose curve;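 further: HEK293H cells with PPARd UAS beta-lactamase reporter GeneBLAzer system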)
Conditions: HEK293H PPARd-UAS-bla, beta-lactamase FRET ratio, 17 h; series mostly up to 62.6 µM; activation: at the top concentration
Method in brief: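 Beta-lactamase reporter read by fluorescence (LiveBLAzer B/G FRET, 2 h, room temperature). Test agents, in DMSO, incubated at 37 C with PPARd-bla HEK293H cells.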
In the case of `CC[N+]1(C)CCCC(OC(=O)C(O)(c2ccccc2)c2ccccc2)C1` (centres undefined), the “activation” value is reported as -0.429% (inactive).
For `Cc1cccc(C)c1NC1=NCCCS1`, the “activation” value was -4.81% (inactive).
With `CCCCC(CC)CO[N+](=O)[O-]` (centres undefined) the “activation” value was -0.093% (inactive).
In the case of `CCNC(=O)NC(=O)/C(C#N)=N/OC`, the “activation” value is reported as -2.39% (inactive).
In the case of `N#CC(C#N)=Cc1ccc(O)c(O)c1`, the “activation” value is reported as 2.28% (inactive).
With `CC(CC(C(N)=O)(c1ccccc1)c1ccccc1)N(C)C` (centres undefined) the “activation” value was 0.0974% (inactive).
For `C1CS1`, the “activation” value was 0.0623% [at 81.1 µM] (inactive).
In the case of `O=C(Cc1ccccc1)OCCc1ccccc1`, the “activation” value is reported as 2.39% (inactive).
With `c1ccc2c(c1)sc1ccccc12` the outcome was “inactive”.
For `CCCN(CCOc1c(Cl)cc(Cl)cc1Cl)C(=O)n1ccnc1`, the “activation” value was 0.253% (inactive).
For `Cc1cnc(C2=NC(C)(C(C)C)C(=O)N2)c(C(=O)O)c1` (centres undefined), the “activation” value was -1.89% (inactive).
For `C=CC(=O)NC(C)(C)CC(C)=O`, the “activation” value was 2.73% (inactive).
In the case of `CC(C)(C)NCC(O)c1cc(Cl)c(N)c(C(F)(F)F)c1` (centres undefined), the “activation” value is reported as 0.412% (inactive).

System: not listed separately
Test: qHTS assay to identify small molecule antagonists of the peroxisome proliferator-activated receptor delta (PPARd) signaling pathway - cell viability counter screen (AID 743213); further: nearly all actives have a fitted effect of over 50% in size
Conditions: PPARd-bla HEK293H viability, CellTiter-Glo luminescence, 17 h; series mostly up to 62 µM; viability change, negative = cytotoxic: at the top concentration
Method in brief: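 PPARd-bla HEK293H cells were treated with compounds plus agonist L165041 (300 nM final) for 17 h at 37 C. Viability was then read in the same wells by CellTiter-Glo luminescence after 30 min at room temperature.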
With `Nc1ccccc1C(=O)OCCc1ccccc1` the “viability change, negative = cytotoxic” value was -23% (inactive).
In the case of `CC[N+]1(C)CCCC(OC(=O)C(O)(c2ccccc2)c2ccccc2)C1` (centres undefined), the “viability change, negative = cytotoxic” value is reported as 10.3% (inactive).
In the case of `CC1(C)[C@H](C(=O)O[C@H](C#N)c2cccc(Oc3ccccc3)c2)[C@@H]1C=C(Br)Br`, the Potency is reported as “inactive”.
For `Cc1cccc(C)c1NC1=NCCCS1`, the “viability change, negative = cytotoxic” value was 2.13% (inactive).
With `c1ccc2c(c1)-c1cccc3cccc-2c13` the Potency was “inactive”.
With `CCCCC(CC)CO[N+](=O)[O-]` (centres undefined) the “viability change, negative = cytotoxic” value was 0.142% (inactive).
For `CCNC(=O)NC(=O)/C(C#N)=N/OC`, the “viability change, negative = cytotoxic” value was -11.7% (inactive).
In the case of `N#CC(C#N)=Cc1ccc(O)c(O)c1`, the “viability change, negative = cytotoxic” value is reported as 2.26% (inactive).
For `CC(CC(C(N)=O)(c1ccccc1)c1ccccc1)N(C)C` (centres undefined), the “viability change, negative = cytotoxic” value was -3.22% (inactive).
With `C1CS1` the “viability change, negative = cytotoxic” value was -6.71% [at 80.4 µM] (inactive).
For `O=C(Cc1ccccc1)OCCc1ccccc1`, the “viability change, negative = cytotoxic” value was 0.0922% (inactive).
In the case of `CCCC[P+](CC)(CCCC)CCCC` (tested in a mixture with another compound), the “viability change, negative = cytotoxic” value is reported as -14.7% [at 80.4 µM] (inactive).
In the case of `C=CC(C)(CCC=C(C)C)OC(=O)c1ccccc1N` (centres undefined), the “viability change, negative = cytotoxic” value is reported as 3.65% [at 80.4 µM] (inactive).
With `c1ccc2c(c1)sc1ccccc12` the Potency was “inactive”.
For `CCCN(CCOc1c(Cl)cc(Cl)cc1Cl)C(=O)n1ccnc1`, the “viability change, negative = cytotoxic” value was 0.346% (inactive).
With `Cc1cnc(C2=NC(C)(C(C)C)C(=O)N2)c(C(=O)O)c1` (centres undefined) the “viability change, negative = cytotoxic” value was 6.81% (inactive).
In the case of `C=CC(=O)NC(C)(C)CC(C)=O`, the “viability change, negative = cytotoxic” value is reported as -3.96% (inactive).
With `CC(C)(C)NCC(O)c1cc(Cl)c(N)c(C(F)(F)F)c1` (centres undefined) the “viability change, negative = cytotoxic” value was -6.59% (inactive).
With `COc1cc(CC#N)cc(OC)c1OC` the “viability change, negative = cytotoxic” value was 12.4% (inactive).

Biological target: Peroxisome proliferator-activated receptor delta (Homo sapiens) (UniProt Q03181)
Test: qHTS assay to identify small molecule antagonists of the peroxisome proliferator-activated receptor delta (PPARd) signaling pathway (AID 743215; active means well fitted inhibition curve with a large enough effect in the signal ratio in the repeat runs, not every such curve was filed as active; the % refers to the signal ratio;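 further: cells stimulated with agonist L165041 at 300 nM final during compound exposure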)
Conditions: HEK293H PPARd-UAS-bla, beta-lactamase FRET ratio, antagonist, 17 h; series mostly up to 62 µM; ratio activity, negative = inhibition: at the top concentration
Method in brief: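 Agonist L165041 (300 nM final) added with compound to PPARd-bla HEK293H UAS-bla reporter cells; 17 h incubation at 37 C. Read-out: LiveBLAzer FRET substrate, 2 h at room temperature, fluorescence intensity.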
In the case of `C=CCOC(=O)C(C)(C)OC(=O)c1cc(-n2c(=O)cc(C(F)(F)F)n(C)c2=O)ccc1Cl`, the “ratio activity, negative = inhibition” value is reported as -4% (inactive).
In the case of `CC[N+]1(C)CCCC(OC(=O)C(O)(c2ccccc2)c2ccccc2)C1` (centres undefined), the “ratio activity, negative = inhibition” value is reported as 2.75% (inactive).
With `Cc1cccc(C)c1NC1=NCCCS1` the “ratio activity, negative = inhibition” value was -1.21% (inactive).
In the case of `CCCCC(CC)CO[N+](=O)[O-]` (centres undefined), the “ratio activity, negative = inhibition” value is reported as 4.89% (inactive).
For `CCNC(=O)NC(=O)/C(C#N)=N/OC`, the “ratio activity, negative = inhibition” value was 4.6% (inactive).
With `N#CC(C#N)=Cc1ccc(O)c(O)c1` the “ratio activity, negative = inhibition” value was 6.29% (inactive).
With `CC(CC(C(N)=O)(c1ccccc1)c1ccccc1)N(C)C` (centres undefined) the “ratio activity, negative = inhibition” value was 4.19% (inactive).
In the case of `C1CS1`, the “ratio activity, negative = inhibition” value is reported as -7.16% [at 80.4 µM] (inactive).
With `O=C(Cc1ccccc1)OCCc1ccccc1` the “ratio activity, negative = inhibition” value was -2.49% (inactive).
For `c1ccc2c(c1)sc1ccccc12`, the “ratio activity, negative = inhibition” value was 0.973% (inactive).
For `CCCN(CCOc1c(Cl)cc(Cl)cc1Cl)C(=O)n1ccnc1`, the “ratio activity, negative = inhibition” value was 0% (inactive).
In the case of `CC(Oc1cc(Cl)c(Cl)cc1Cl)C(=O)O` (centres undefined), the “ratio activity, negative = inhibition” value is reported as -3.44% (inactive).
In the case of `CCOP(=S)(S)OCC`, the “ratio activity, negative = inhibition” value is reported as 2.75% [at 80.4 µM] (inactive).
With `Cc1cnc(C2=NC(C)(C(C)C)C(=O)N2)c(C(=O)O)c1` (centres undefined) the “ratio activity, negative = inhibition” value was -1.48% (inactive).
For `C=CC(=O)NC(C)(C)CC(C)=O`, the “ratio activity, negative = inhibition” value was -4.55% (inactive).
For `CC(C)(C)NCC(O)c1cc(Cl)c(N)c(C(F)(F)F)c1` (centres undefined), the “ratio activity, negative = inhibition” value was -1.89% (inactive).
